Source: PubChem BioAssay (Broad Institute)
Glyco luc inh = blocks N-linked glycosylation in D54 reporter cells; D54 ERlucT glycosylation luciferase reporter, 24 h; percent of 100 nM tunicamycin response; reporter increase, % at 12.5 µM; 360,000 tested, 0.23% active; AID 588692;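 active = mean luciferase reporter signal, scaled so untreated is 0 and the glycosylation-blocking control 100, at or above a set limit in every replicate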;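 note: luciferase carries N-glycosylation sites so blocking glycosylation raises the light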
CASP6 VEID inh = caspase-6 (human) enzyme inhibition | AID 686996 | 350,000 tested, 0.53% active | purified caspase-6, Z-VEID-R110 cleavage fluorescence | inhibition, % at 12.5 µM | P55212;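 active = mean inhibition across replicates at least about 35%, with every replicate also reaching that limit, limit read from the data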
NSD2 HMT inh = NSD2 (human) methyltransferase inhibition; O96028; AID 743445; 310,000 tested, 0.54% active; inhibition, % at 12.5 µM; NSD2 peptide methylation, AlphaScreen, 120 min; in the data active = inhibition above about 50%
Target sequence (O96028 whole entry, looked up): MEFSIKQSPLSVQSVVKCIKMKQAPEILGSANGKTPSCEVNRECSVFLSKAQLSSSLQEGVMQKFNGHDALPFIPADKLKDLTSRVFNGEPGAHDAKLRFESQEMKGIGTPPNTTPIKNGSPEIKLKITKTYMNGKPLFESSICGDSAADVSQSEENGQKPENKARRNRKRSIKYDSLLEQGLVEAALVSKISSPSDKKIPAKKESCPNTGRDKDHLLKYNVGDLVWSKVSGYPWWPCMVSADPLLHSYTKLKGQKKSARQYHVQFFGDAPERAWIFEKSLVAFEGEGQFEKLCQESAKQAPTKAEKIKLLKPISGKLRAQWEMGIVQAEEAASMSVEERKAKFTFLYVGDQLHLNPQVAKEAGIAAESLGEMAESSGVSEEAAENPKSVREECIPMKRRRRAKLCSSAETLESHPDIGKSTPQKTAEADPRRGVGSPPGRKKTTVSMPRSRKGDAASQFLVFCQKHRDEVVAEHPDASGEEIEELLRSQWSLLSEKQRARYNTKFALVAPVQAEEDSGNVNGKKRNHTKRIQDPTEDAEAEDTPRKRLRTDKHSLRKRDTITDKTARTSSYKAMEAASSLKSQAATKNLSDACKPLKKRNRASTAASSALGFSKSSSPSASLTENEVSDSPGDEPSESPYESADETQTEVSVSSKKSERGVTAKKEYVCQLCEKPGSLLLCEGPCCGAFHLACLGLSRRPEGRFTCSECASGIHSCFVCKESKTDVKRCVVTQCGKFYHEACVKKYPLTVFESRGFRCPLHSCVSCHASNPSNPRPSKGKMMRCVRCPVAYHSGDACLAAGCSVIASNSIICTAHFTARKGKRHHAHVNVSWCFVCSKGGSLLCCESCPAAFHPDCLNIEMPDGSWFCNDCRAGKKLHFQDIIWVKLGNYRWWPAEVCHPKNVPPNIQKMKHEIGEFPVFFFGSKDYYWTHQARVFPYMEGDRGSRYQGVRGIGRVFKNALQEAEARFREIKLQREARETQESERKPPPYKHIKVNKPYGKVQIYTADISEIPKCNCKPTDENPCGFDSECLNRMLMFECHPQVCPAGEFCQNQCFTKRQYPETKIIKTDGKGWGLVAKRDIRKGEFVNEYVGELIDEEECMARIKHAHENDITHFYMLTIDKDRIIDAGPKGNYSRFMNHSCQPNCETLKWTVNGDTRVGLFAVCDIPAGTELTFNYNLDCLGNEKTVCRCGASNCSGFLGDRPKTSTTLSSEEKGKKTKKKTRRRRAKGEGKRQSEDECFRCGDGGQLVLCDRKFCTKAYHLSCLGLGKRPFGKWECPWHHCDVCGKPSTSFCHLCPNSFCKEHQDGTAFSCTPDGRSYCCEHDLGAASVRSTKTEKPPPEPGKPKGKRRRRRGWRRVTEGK
CDK5 inh = CDK5/p35 (human) kinase inhibition. Recombinant CDK5/p35, ADP-Glo luminescence, 60 min. inhibition, % at 10 µM. 330,000 tested, 0.01% active;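 active = highest replicate inhibition of at least 50% and at least 75% of replicates reaching 50%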
Mot1-301 SUMO = inhibitors of SUMOylation pathway: yeast Mot1-301 growth rescue | S. cerevisiae Mot1-301 growth rescue, ATP luminescence, 38.5C; percent above DMSO median, 100 means doubled | growth rescue, % at 18.8 µM | 320,000 tested, 1% active | AID 2716;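 active = every valid replicate shows activation above 250% relative to neutral control wells; inactive = the rest, any valid replicate at or below 250%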
ALR H2O2 inh = human ALR oxidase inhibition via reduced H2O2 | P55789 | purified ALR, DTT oxidation, H2O2 HRP-luminol luminescence | inhibition, % (test concentration not listed) | 290,000 tested, 3.8% active | AID 485317;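 active = mean replicate inhibition above about 79%, with every replicate also reaching it, limit read from the data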
Each line names hits and unclear results; the compound was inactive in the other large screens. This is a sample that favours compounds with a hit; in the whole collection about 3.9% have one here.

CCNc1nc(NCC)n2c(SCC(=O)Nc3ccc(F)cc3)nnc2n1	none
COc1cc(-c2nnc3sc(-c4ccco4)nn23)cc(OC)c1OC	ALR H2O2 inh 98
COc1cc(/C=N/NC(=O)c2ccc(=O)[nH]n2)ccc1O	ALR H2O2 inh 99.3 (no result: CASP6 VEID inh)
Cc1noc(C)c1NC(=O)Nc1cccc2c1O[C@H](CN(C)S(=O)(=O)c1ccc(F)cc1)[C@H](C)CN([C@H](C)CO)C2=O	none (no result: Glyco luc inh, NSD2 HMT inh, CDK5 inh, Mot1-301 SUMO, ALR H2O2 inh)
Cc1ccc(S(=O)(=O)Nc2ccc(O)c3cccnc23)cc1	ALR H2O2 inh 95
CCOC(=O)c1c(NC(=O)CSc2nc3ccccc3s2)sc(C)c1C	ALR H2O2 inh 98
COc1cc(/C=N/NC(=O)CSCc2ccc([N+](=O)[O-])cc2)cc(OC)c1OC	ALR H2O2 inh 98 (no result: Glyco luc inh, CASP6 VEID inh)
COc1ccc(C(=O)CSC2=C(C#N)C3(CCCCC3)C(C#N)=C(N)N2)cc1	ALR H2O2 inh 87 (no result: CASP6 VEID inh)
COc1ccc(NC(=O)N(C)C[C@H]2Oc3ccc(NS(=O)(=O)c4cn(C)cn4)cc3CC(=O)N([C@@H](C)CO)C[C@H]2C)cc1	none (no result: Glyco luc inh, NSD2 HMT inh, CDK5 inh, Mot1-301 SUMO, ALR H2O2 inh)
CCOc1ccccc1NC(=O)c1nc(S(=O)(=O)Cc2ccccc2)ncc1Cl	ALR H2O2 inh 96 (no result: Mot1-301 SUMO)
C[C@@H]1CN([C@H](C)CO)C(=O)c2cc(NC(=O)Cn3cnnn3)ccc2O[C@@H]1CN(C)S(=O)(=O)c1ccccc1	none (no result: Glyco luc inh, NSD2 HMT inh, CDK5 inh, Mot1-301 SUMO, ALR H2O2 inh)
COc1ccc(C2SCCN2S(=O)(=O)c2ccc(NC(C)=O)cc2)cc1 (stereo unspecified)	none (no result: CASP6 VEID inh)
CCCCCN(C(=O)CCC(=O)OCC(=O)N(C)C1CCCCC1)c1c(N)n(CCCC)c(=O)[nH]c1=O	none
COc1cccc(N2CC(O)=C(c3nc4ccccc4c(=O)[nH]3)C2=N)c1	Glyco luc inh 36.2 (no result: CASP6 VEID inh, NSD2 HMT inh)
Cn1nc(C(F)(F)F)c(/C=N/OC(=O)c2ccc(Cl)cc2)c1Cl	none (no result: CASP6 VEID inh)
CN(C)c1ccc(-c2[nH][nH]c(=O)c2NC(=O)c2ccccn2)cc1	CASP6 VEID inh 99 (no result: NSD2 HMT inh, CDK5 inh, Mot1-301 SUMO, ALR H2O2 inh)
O=C1C(Nc2ccc(O)cc2)=C/C(=N/S(=O)(=O)c2cccs2)c2ccccc21	CASP6 VEID inh 99 (no result: NSD2 HMT inh, Mot1-301 SUMO, ALR H2O2 inh)
O=C(COC(=O)c1ccccc1Nc1ccccc1)NCc1ccccc1	ALR H2O2 inh 97.3 (no result: CASP6 VEID inh)
Cc1noc(NS(=O)(=O)c2ccc(NC(=O)CS(=O)(=O)c3ccccc3)cc2)c1C	none (no result: CASP6 VEID inh)
Cc1cc(NC(=O)COC(=O)c2oc3c(ccc4ccccc43)c2C)no1	none
Cc1noc(NC(=O)c2ccc(F)cc2)c1C#N	none (no result: CASP6 VEID inh)
O=C1CSC(c2ccc(Cl)cc2)N1c1cccnc1 (stereo unspecified)	ALR H2O2 inh 98 (no result: NSD2 HMT inh)
CCCNC(=O)c1ccc(CN2CCc3ccccc3C2)cc1	none (no result: CASP6 VEID inh)
CC(=O)Nc1ccc(NC(=O)C2Cc3c(-c4ccc5c(c4)OCO5)ccnc3O2)cc1 (stereo unspecified)	none (no result: CDK5 inh, Mot1-301 SUMO, ALR H2O2 inh)
CN1CCN(CC(=O)Nc2cc(N(C)C)nc3ccccc23)CC1	Glyco luc inh 44
Cc1ccccc1CSCC(=O)NCc1ccco1	ALR H2O2 inh 88
O=C(N/N=C/c1ccc[nH]1)c1ccccc1O	CASP6 VEID inh 60
C[C@H](CO)N1C[C@H](C)[C@@H](CN(C)C(=O)Nc2cccc3ccccc23)Oc2c(NC(=O)Nc3cccc4ccccc34)cccc2C1=O	none (no result: Glyco luc inh, NSD2 HMT inh, CDK5 inh, Mot1-301 SUMO, ALR H2O2 inh)
CCCN1[C@@H]2c3ccc(C4=CCCC4)c(=O)n3C[C@H]1[C@H](CO)[C@H]2C(=O)NCCOC	none (no result: Glyco luc inh, NSD2 HMT inh, CDK5 inh, Mot1-301 SUMO, ALR H2O2 inh)
Cc1noc(NS(=O)(=O)c2ccc(NC(=O)CSc3nc4ccccc4s3)cc2)c1C	ALR H2O2 inh 99 (no result: CASP6 VEID inh)
CO[C@@H]1CN(C)C(=O)c2ccc(NC(C)=O)cc2OC[C@@H](C)N(C(=O)Cc2ccccn2)C[C@H]1C	none (no result: Glyco luc inh, NSD2 HMT inh, CDK5 inh, Mot1-301 SUMO, ALR H2O2 inh)
O=C(C[C@@H]1CC[C@@H]2[C@H](COC[C@@H](O)CN2C(=O)Cc2ccccc2)O1)NC1CCC1	none (no result: Glyco luc inh, NSD2 HMT inh, CDK5 inh, Mot1-301 SUMO, ALR H2O2 inh)
Cc1ccccc1-c1ccc2c(c1)O[C@@H](CN(C)C(=O)c1ccccn1)[C@H](C)CN([C@H](C)CO)S2(=O)=O	none (no result: Glyco luc inh, NSD2 HMT inh, CDK5 inh, Mot1-301 SUMO, ALR H2O2 inh)
O=C(NCCN1C(=O)S/C(=C\c2ccccc2Cl)C1=O)C1=COCCO1	Glyco luc inh inconclusive
Cc1ccc[n+](-c2nc([O-])sc2/C=N/Nc2ccc([N+](=O)[O-])cc2)c1	ALR H2O2 inh 92
Cc1ccc(NC(=O)CC(=O)Nc2ccc(C)c(C)c2)cc1C	none
CN1c2ccc(-c3cccc(C#N)c3)cc2[C@@H]2[C@@H](CCN2C(=O)NC2CCCC2)[C@@H]1CO	none (no result: Glyco luc inh, NSD2 HMT inh, CDK5 inh, Mot1-301 SUMO, ALR H2O2 inh)
